Screening results from PubChem BioAssay.
FLuc counter – qHTS profiling assay for firefly luciferase inhibitor/activator using purifed enzyme and Km concentrations of substrates (counterscreen for miR-21 project); Luciferin 4-monooxygenase (Photinus pyralis), P08659; purified FLuc, Km substrates, luminescence inhibition; Potency, µM (series often up to 57.5 µM), inactives show at the top dose activity change, negative = inhibition, actives largely listed as inhibitors; 360,000 compounds, 6.9% hits;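 note: plate controls were vehicle for no effect and reference inhibitor for full effect; nearly all actives have a fitted effect of over 55% in size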
Target sequence (P08659 whole entry, looked up): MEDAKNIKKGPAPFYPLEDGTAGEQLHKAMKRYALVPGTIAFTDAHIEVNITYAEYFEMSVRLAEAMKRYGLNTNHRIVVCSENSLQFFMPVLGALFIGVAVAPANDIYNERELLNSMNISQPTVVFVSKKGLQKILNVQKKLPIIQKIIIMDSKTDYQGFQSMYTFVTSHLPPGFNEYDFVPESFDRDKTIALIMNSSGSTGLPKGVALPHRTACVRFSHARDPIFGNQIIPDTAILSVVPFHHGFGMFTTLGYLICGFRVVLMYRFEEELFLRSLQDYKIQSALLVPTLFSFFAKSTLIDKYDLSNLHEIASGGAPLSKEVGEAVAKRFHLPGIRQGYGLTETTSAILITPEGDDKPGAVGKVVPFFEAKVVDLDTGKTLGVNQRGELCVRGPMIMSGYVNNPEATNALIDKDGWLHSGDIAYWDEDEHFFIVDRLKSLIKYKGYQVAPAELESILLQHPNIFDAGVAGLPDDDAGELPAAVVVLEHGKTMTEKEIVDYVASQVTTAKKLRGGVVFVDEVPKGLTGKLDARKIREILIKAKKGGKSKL
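Biochemical qHTS of compounds, final roughly 60 µM downward over six points, against 10 nM purified firefly luciferase using Km concentrations of substrates (10 uM D-luciferin, 10 uM ATP) in Tris acetate pH 7.5 buffer; luminescence output.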
Rab9 prom act – qHTS Assay for Rab9 Promoter Activators. Huh7 Rab9 promoter-luciferase reporter, luminescence, 24 h. 320,000 compounds, 2.8% hits. Potency, µM (top dose mostly 9.22 µM), for the others: at the highest dose activation, negative = inhibition, hits mostly activators; note: % of control where 0% means no effect; nearly all actives have a fitted effect of over 60% in size
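Huh7 cells stably carrying Rab9 promoter–luciferase reporter, plated 1500 cells/well, compound added after 2 h and incubated 24 h at 37 °C; luciferase luminescence then read after 10 min with detection reagent.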
NPC1 prom act – qHTS Assay for NPC1 Promoter Activators; Huh7 NPC1 promoter luciferase reporter, 24 h; AID 485313, 2010; 320,000 compounds, 2.4% hits; Potency, µM (titrated, usually from 9.22 µM), for the others: at the highest dose activation, most hits filed as activators; note: % of control where 0% means no effect; nearly all actives have a fitted effect of over 60% in size
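Stably transfected Huh7 (NPC1 promoter→luciferase), 1500 cells/well in Opti-MEM + 10% FBS, 2 h settle, then compound 24 h at 37 °C. Luminescence after 10 min with Amplite reagent.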
Luc counter – Counterscreen for Luciferase (Kinase-Glo TM) Inhibition; Luciferin 4-monooxygenase (Photuris pensylvanica), Q27757; Kinase-Glo luciferase, ATP luminescence, 8 min; Potency, µM (top dose mostly 38.3 µM), for the others: at the highest dose activity change, negative = inhibition, hits mostly inhibitors; 200,000 compounds, 0.28% hits; note: % is set by controls: 0 for no effect and ±100 for the full control effect; nearly all actives have a fitted effect of over 60% in size
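Kinase-Glo luciferase light output from ATP and luciferin was measured with 10 uM ATP, within the enzyme's linear range. Buffer: 50 mM imidazole pH 7.2, 50 mM KCl, 7 mM MgCl2, 0.01% Tween 20, 0.05% BSA; luminescence read after 8 min at ambient temperature.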
ELG1 genotoxic – qHTS screen for small molecules that induce genotoxicity in human embryonic kidney (HEK293T) cells expressing luciferase-tagged ELG1. 330,000 compounds, 1.3% hits. Potency, µM (series often up to 46 µM), inactives show at the highest dose activity change, positive = activation, actives largely listed as activators. AID 504466, 2011. HEK293T ELG1-luciferase reporter, luminescence, 16 h; note: % of control where 0% means no effect; nearly all actives have a fitted effect of over 60% in size
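Screening used a luciferase reporter fused to human ELG1 in HEK293T cells. Luminescence was read on a CCD plate imager after 16 hr exposure and 30 min ONE-Glo incubation.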
SMN2 splice up – qHTS Assay for Enhancers of SMN2 Splice Variant Expression. AID 1458, 2008. Potency, µM (highest dose often 46.1 µM), inactives show top-dose activity change, positive = activation, usual class: activators. 210,000 compounds, 2.8% hits. HEK293 SMN2-luciferase splicing reporter, luminescence, 30-36 h; note: % of control where 0% means no effect; nearly all actives have a fitted effect of over 55% in size
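HEK293 cells carry an SMN2 minigene-luciferase reporter in which exon 7 inclusion puts luciferase in frame. Cells were seeded at 2000 cells/well, attached for 10-12 hours, then exposed to compounds for 30-36 hours at 37C before ONE-Glo luminescence.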
Active calls of the source: *; ? = inconclusive; nt = no result shown. Hits are enriched below; roughly 7.3% of the tested compounds scored in any of these assays. Calls come from the whole dose curve; as a rule, active = well fitted curve in the direction sought with a large enough effect; inconclusive = small, poorly fitted or top-dose-only effect, or another doubt; inactive = no such curve, though single readings can be large; an effect the other way counts as inactive or inconclusive. Potency is the fitted concentration of half-maximal effect.

SMILES | FLuc counter | Rab9 prom act | NPC1 prom act | Luc counter | ELG1 genotoxic | SMN2 splice up
Nc1c2c3c(sc2nc(=O)n1N)CCCC3 | -7.9% | -11.8% | -0.5% | -2.8% | 0.3% | nt
Cc1cc2cc(CNC(=O)Nc3ccccc3)ccc2[nH]1 | 19µM* | ? | ? | -1.6% | ? | ?
COc1ccc(Nc2nc(-c3ccc4c(c3)NC(=O)CO4)cs2)cc1 | ? | 17.8% | 8.5% | -0.3% | -10.0% | -63.9%
COC(=O)c1sc(NC(=O)c2ccc(Cn3cc(Cl)cn3)o2)c(C#N)c1C | 21.3µM* | -0.7% | 0.6% | 0.5% | -14.3% | -14.1%
C=CCNC(=O)COc1ccccc1C#N | -1.9% | 7.3% | -2.9% | -3.5% | 1.7% | 29.7%
CCOC(=O)c1c(-c2ccc(C)o2)csc1NC(=O)CN1CCC(C(N)=O)CC1 | -3.2% | 1.0% | -5.0% | -4.0% | -4.5% | 17.5%
CCN(CC)c1ccc(/C=C/C(=O)C2C(=O)C=C(C)OC2=O)cc1 (stereo not drawn) | 8.49µM* | 2.82µM* | 1.58µM* | ? | ? | ?
COc1ccc(N2Cc3ccccc3C2=O)cc1 | 3.38µM* | 0.501µM* | ? | nt | 1.83µM* | nt
COc1ccc(-c2cc(C(=O)NCCCN3CCCC3=O)c3ccccc3n2)cc1 | 12µM* | -4.2% | -2.2% | nt | -6.0% | nt
COc1ccc(CNC(=O)Nc2ccccc2)cc1 | 19µM* | 3.55µM* | ? | nt | ? | nt
CCN1CCN(c2c(Cl)cccc2NC(=O)c2cccs2)CC1 | 0.7% | -3.1% | 0.3% | nt | 3.5% | nt
CC(C(=O)NC1C=CS(=O)(=O)C1)N1C(=O)/C(=C/c2cccc(Cl)c2)SC1=S (stereo not drawn) | 15.1µM* | 0.3% | -0.7% | nt | 2.6% | nt
O=C(Nc1c(C(=O)Nc2ccc(F)cc2)oc2ccccc12)c1cc2ccccc2o1 | 2.69µM* | nt | nt | nt | nt | 2.3%
O=C(N/N=C/c1cccs1)c1ccc2nc[nH]c2c1 | ? | 25.4% | 23.1% | -3.0% | ? | 0.1%
O=C(COc1cccc2cccnc12)N/N=C/c1cccn1-c1ccc(F)cc1 | -5.1% | -5.6% | 0.3% | nt | -5.3% | nt
Cc1cc(C)cc(NC(=O)C(=O)NCC2CCCO2)c1 (stereo not drawn) | -13.4% | -14.0% | 9.4% | -5.3% | 11.6% | 12.3%
Cc1cccc(C(=O)c2c(N)sc3c2CCC(C)C3)c1 (stereo not drawn) | 21.3µM* | ? | ? | nt | ? | nt
Cc1ccccc1Nc1nn2c(=O)c3ccccc3nc2s1 | 2.69µM* | ? | 2.51µM* | -1.3% | ? | 15.8µM*
CC(=O)Cc1nsc(NC(=O)c2ccc(-c3cccc(Cl)c3)o2)n1 | 10.7µM* | 0.3% | 1.9% | 0.3% | -1.7% | 19.9%
Oc1ccc(C=Nc2ccccc2-c2nc3ccccc3[nH]2)c(O)c1 | 4.78µM* | ? | ? | -0.7% | ? | 14.1µM*
COc1ccccc1OCCC(=O)Nc1ccc2c(c1)OCO2 | nt | nt | nt | nt | 0.9% | nt
COc1ccccc1-c1cc(C(=O)Nc2ccc(F)cc2F)no1 | 1.9% | ? | ? | -5.0% | 9.8% | -1.5%
c1ccc(-n2ncc3c(NC4CCCC4)ncnc32)cc1 | 4.78µM* | nt | nt | nt | nt | nt
O=C(Nc1cccnc1)c1cc(-c2ccco2)on1 | 6.01µM* | 0.4% | -0.4% | -8.7% | 0.2% | -3.4%
O=C(CCC(=O)OCC(=O)c1ccc(Br)cc1)NC1CCCCC1 | ? | 4.8% | -1.3% | -1.1% | -0.6% | -8.1%
SMILES | FLuc counter | Rab9 prom act | NPC1 prom act | Luc counter | ELG1 genotoxic | SMN2 splice up
CC(C)n1ncc2c(C(=O)NCc3cccnc3)cc(C3CC3)nc21 | -0.8% | 1.1% | -0.1% | nt | -0.9% | nt
COc1ccc(-n2c(=O)c3c4c(sc3n(CC(=O)C(C)(C)C)c2=O)CCCC4)c(OC)c1 | 1.3% | nt | nt | nt | nt | 2.6%
CCC(=O)N1CCN(c2nc3ccc(Br)cc3s2)CC1 | 15.1µM* | ? | ? | nt | ? | nt
Cc1ccc2c(C)nc(Nc3nc(CSc4nnc(C)s4)cc(=O)[nH]3)nc2c1 | -12.6% | -7.2% | -0.8% | nt | 3.5% | nt
O=C(NCCc1ccccc1)c1ccc(CSc2nc3cccnc3n2Cc2ccc(F)cc2)cc1 | -11.4% | nt | nt | nt | nt | nt
c1ccc2sc(N3CCOCC3)nc2c1 | ? | ? | ? | -7.2% | ? | ?
c1csc(-c2ccc3ccccc3n2)c1 | 7.57µM* | ? | ? | -9.4% | ? | 20.8%
CC(=O)c1ccccc1NC(=O)c1ccc(N2CCCC2=O)cc1 | 7.57µM* | ? | 26.5% | nt | ? | nt
Cc1nnc(SCC(=O)Nc2cccc(S(=O)(=O)N3CCCCC3)c2)s1 | nt | -3.4% | -7.4% | nt | -0.9% | nt
COCc1cc(C)nc2sc(C(=O)Nc3ccc(C(C)=O)cc3)c(N)c12 | -14.0% | nt | nt | nt | nt | ?
O=C(/C=C/c1ccc(O)cc1)c1cccs1 | nt | nt | nt | 5.62µM* | nt | nt
Cc1ccc(/C=N/N=C/c2ccc(C)s2)s1 | 0.675µM* | 2.24µM* | 1.58µM* | 0.3% | 3.66µM* | 7.08µM*
CC(=O)c1cccc(OCc2cc(C(=O)N3C[C@@H](C)O[C@@H](C)C3)no2)c1 | 15.1µM* | ? | ? | nt | ? | nt
FC(F)Sc1ccc(Nc2ncnc3nc[nH]c23)cc1 | ? | ? | ? | 0.5% | 18.1% | 11.2µM*
Cc1ccnc(NC(=O)C2CC(=O)N(Cc3ccccc3)C2)c1 (stereo not drawn) | 6.01µM* | -4.6% | -2.3% | nt | 3.26µM* | nt
Cc1ccc(-n2nnc(-c3cnc4ccccc4c3)n2)cc1 | 0.426µM* | 0.316µM* | 0.891µM* | nt | 1.64µM* | nt
Cc1ccc(C)c(CSc2nc3ncccc3[nH]2)c1 | -17.3% | nt | nt | nt | nt | nt
CCOc1ccccc1N1CCN(C(=O)CCCc2nc3ccccc3s2)CC1 | -1.3% | -0.2% | -3.3% | 0.8% | -8.6% | -10.6%
COC(=O)Nc1ccc(SCC(=O)c2ccccc2)cc1 | 19µM* | ? | 17.2% | 1.4% | 11.6% | 14.3%
Cc1ccc(C(=O)N/N=C/C2=Cc3ccccc3OC2C)cc1 (stereo not drawn) | 3.01µM* | 27.5% | 22.2% | -1.6% | 0.5% | ?
CCCCNc1ncnc2c1cnn2Cc1ccc(Cl)cc1 | -1.8% | -4.1% | -15.6% | nt | -8.1% | nt
COCc1nnc(NC(=O)c2cc(OC)c(OC)c(OC)c2)s1 | 0.3% | nt | nt | nt | nt | 8.6%
Clc1ccc(OCc2nc(-c3ccncc3)no2)c(Br)c1 | 2.13µM* | 0.708µM* | 1.26µM* | 5.3% | ? | 3.16µM*
Cc1nc(-c2ccccc2)sc1C(=O)CSc1ccc(Cl)cc1 | -11.6% | 4.0% | 0.6% | 0.6% | 0.8% | 3.3%
O=C(/C=C/c1ccc(OCc2ccccc2)cc1)c1cccs1 | nt | nt | nt | 0.0% | nt | nt
